According to PubChem BioAssay (NCATS):
Records with an inconclusive call do not appear. Entries that show only a call come without a potency. Values without a mark were called inactive. Activity calls are given as the source filed them. The call rests on the fitted dose curve; in most records, active means well fitted curve in the direction sought with a large enough effect; inconclusive means small, poorly fitted or top-dose-only effect, or another doubt; inactive means no such curve, though single readings can be large; an effect the other way counts as inactive or inconclusive.

Legend:
[1] = molecular target: Rap guanine nucleotide exchange factor 3 (Homo sapiens) (UniProt O95398); test: Confirmatory qHTS for antagonist of cAMP-regulated guanine nucleotide exchange factor 3 (EPAC1) (AID 1645880); further: nearly all actives have a fitted effect of over 55% in size; further: potency means the concentration at half of the fitted maximal effect
Outline: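 Released BODIPY-GDP fluoresces less than Rap1-bound BODIPY-GDP; the signal is followed at 480/540 nm at 5-min intervals over 30 min, after 5 min at room temperature. Reactions contain 100 nM EPAC1, 250 nM RAP1B-BODIPY-GDP and 50 uM GDP; results are normalized to ATA and DMSO.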

[2] = molecular target: Rap guanine nucleotide exchange factor 3 (Homo sapiens) (UniProt O95398); test: Confirmatory qHTS for agonist of cAMP-regulated guanine nucleotide exchange factor 3 (EPAC1) (AID 1645881);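 further: EPAC1 catalysed release of BODIPY-GDP from Rap1B seen as fluorescence loss; nearly all actives have a fitted effect of over 75% in size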
[3] = molecular target: Rap guanine nucleotide exchange factor 4 (Homo sapiens) (UniProt Q8WZA2); test: Confirmatory qHTS for agonist of cAMP-regulated guanine nucleotide exchange factor 4 (EPAC2) (AID 1645884);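 further: nucleotide exchange releases bodipy-GDP from Rap1 and this lowers its fluorescence; nearly all actives have a fitted effect of over 65% in size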
[4] = molecular target: Rap guanine nucleotide exchange factor 4 (Homo sapiens) (UniProt Q8WZA2); test: Confirmatory qHTS for antagonist of cAMP-regulated guanine nucleotide exchange factor 4 (EPAC2) (AID 1645885); further: nearly all actives have a fitted effect of over 25% in size; further: potency means the concentration at half of the fitted maximal effect
[5] = molecular target: Rap guanine nucleotide exchange factor 3 (Homo sapiens) (UniProt O95398); test: Counterscreen qHTS for antagonist of cAMP-regulated guanine nucleotide exchange factor 3 (EPAC1) (AID 1645888)
Outline: (§1)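 Rap1B–BODIPY-GDP (250 nM) with 50 uM GDP; compounds pin-transferred to 9.74 nM–152 uM final (activator) or from 7.32 nM upwards (inhibitor). Fluorescence Ex/Em 480/540 nm read at 5 and 30 min, then after adding cAMP or buffer, at room temperature.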

[6] = molecular target: Rap guanine nucleotide exchange factor 3 (Homo sapiens) (UniProt O95398); test: Counterscreen qHTS for agonist of cAMP-regulated guanine nucleotide exchange factor 3 (EPAC1) (AID 1645889); further: nearly all actives have a fitted effect of over 40% in size
Outline: as §1

Chain of Rap guanine nucleotide exchange factor 4 (Homo sapiens) (Q8WZA2 whole entry, looked up): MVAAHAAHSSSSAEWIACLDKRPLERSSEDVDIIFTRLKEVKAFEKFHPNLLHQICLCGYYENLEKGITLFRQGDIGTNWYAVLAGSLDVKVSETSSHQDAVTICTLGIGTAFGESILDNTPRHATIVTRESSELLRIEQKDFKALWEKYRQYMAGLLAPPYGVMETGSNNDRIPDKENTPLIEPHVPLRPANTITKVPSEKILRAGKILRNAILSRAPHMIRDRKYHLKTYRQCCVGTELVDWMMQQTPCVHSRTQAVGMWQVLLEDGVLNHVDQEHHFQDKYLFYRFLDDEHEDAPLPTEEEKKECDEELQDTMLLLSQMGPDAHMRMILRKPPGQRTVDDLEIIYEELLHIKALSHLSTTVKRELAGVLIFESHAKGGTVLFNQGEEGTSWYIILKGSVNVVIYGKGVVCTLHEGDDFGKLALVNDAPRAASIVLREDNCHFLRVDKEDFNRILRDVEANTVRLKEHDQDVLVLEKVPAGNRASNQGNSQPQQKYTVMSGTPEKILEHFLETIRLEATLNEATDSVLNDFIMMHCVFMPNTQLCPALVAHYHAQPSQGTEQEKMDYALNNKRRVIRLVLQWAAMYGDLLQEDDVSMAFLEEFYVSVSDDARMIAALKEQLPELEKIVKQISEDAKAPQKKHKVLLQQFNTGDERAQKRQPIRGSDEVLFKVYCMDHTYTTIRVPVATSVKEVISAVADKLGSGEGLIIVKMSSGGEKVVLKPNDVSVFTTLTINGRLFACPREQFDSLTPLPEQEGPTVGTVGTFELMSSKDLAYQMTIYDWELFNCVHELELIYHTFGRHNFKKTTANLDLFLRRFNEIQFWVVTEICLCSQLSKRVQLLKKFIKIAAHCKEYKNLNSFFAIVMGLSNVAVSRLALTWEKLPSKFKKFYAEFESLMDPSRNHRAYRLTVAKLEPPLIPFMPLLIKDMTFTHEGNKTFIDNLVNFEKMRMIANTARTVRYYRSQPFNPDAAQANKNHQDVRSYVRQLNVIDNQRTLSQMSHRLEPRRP
Chain of Rap guanine nucleotide exchange factor 3 (Homo sapiens) (O95398 whole entry, looked up): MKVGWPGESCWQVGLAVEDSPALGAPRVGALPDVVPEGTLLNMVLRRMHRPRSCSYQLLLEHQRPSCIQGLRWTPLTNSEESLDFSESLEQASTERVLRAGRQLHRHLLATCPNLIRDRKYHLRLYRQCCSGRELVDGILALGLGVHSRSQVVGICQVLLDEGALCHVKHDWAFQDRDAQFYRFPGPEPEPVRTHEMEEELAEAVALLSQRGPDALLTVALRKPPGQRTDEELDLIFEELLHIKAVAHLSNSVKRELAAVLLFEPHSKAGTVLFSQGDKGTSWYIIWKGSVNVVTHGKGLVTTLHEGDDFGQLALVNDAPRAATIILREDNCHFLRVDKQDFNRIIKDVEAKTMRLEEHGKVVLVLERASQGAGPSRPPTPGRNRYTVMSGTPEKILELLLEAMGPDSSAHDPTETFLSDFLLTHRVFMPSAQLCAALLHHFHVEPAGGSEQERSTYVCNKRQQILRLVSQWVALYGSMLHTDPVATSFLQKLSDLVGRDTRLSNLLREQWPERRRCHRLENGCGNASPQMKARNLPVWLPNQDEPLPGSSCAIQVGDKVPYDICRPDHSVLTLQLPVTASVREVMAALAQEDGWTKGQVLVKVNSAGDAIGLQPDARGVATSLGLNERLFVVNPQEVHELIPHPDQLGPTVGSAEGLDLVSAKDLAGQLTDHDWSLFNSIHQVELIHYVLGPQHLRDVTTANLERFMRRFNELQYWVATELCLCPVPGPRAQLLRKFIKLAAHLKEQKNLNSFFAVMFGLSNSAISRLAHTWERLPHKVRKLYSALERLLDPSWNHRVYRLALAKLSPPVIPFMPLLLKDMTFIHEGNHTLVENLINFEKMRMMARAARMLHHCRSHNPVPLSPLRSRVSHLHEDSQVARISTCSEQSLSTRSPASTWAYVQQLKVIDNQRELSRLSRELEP

Structure (SMILES)	Potency [1]	Potency [2]	Potency [3]	Potency [4]	Potency [5]	Potency [6]	activation [3]	activity change, negative = inhibition [5]	activation [6]
O=C(Cc1ccccc1)O/N=C1\CCCc2ccccc21	inactive	inactive	inactive	inactive	inactive	inactive	–	–	–
NN=C1c2ccccc2C(=O)C1C(=O)C(c1ccccc1)c1ccccc1 (stereo not given)	42.6 µM (active)	inactive	inactive	inactive	inactive	inactive	–	–	–
COC(=O)c1sccc1NS(=O)(=O)c1ccccc1[N+](=O)[O-]	inactive	inactive	–	inactive	–	–	-1.71% [at 17.1 µM, percent relative to cAMP agonist control]	-0.412% [at 30.8 µM]	33.8% [at 30.8 µM]
Cc1nn(-c2ccccc2)c(Cl)c1/C=C1\SC(=S)NC1=O	12 µM (active)	inactive	inactive	inactive	inactive	inactive	–	–	–
NNC(=O)c1cccc(COCC(F)(F)C(F)F)c1	inactive	inactive	inactive	inactive	inactive	inactive	–	–	–
CCC(=O)OCCCNc1nc(-c2ccc(Cl)cc2)nc2ccccc12	inactive	inactive	inactive	inactive	inactive	inactive	–	–	–
COc1ccc(-c2c(-c3ccccc3OC)oc3ccccc23)cc1F	inactive	inactive	inactive	6.75 µM (active)	inactive	inactive	–	–	–
Cc1cc2c(c(=O)o1)C(c1ccc([N+](=O)[O-])o1)C(C#N)=C(N)O2 (stereo not given)	inactive	inactive	inactive	inactive	inactive	inactive	–	–	–
Cc1ccc2nc(-c3ccc(Cl)cc3)c(Cc3ccccc3C(F)(F)F)n2c1	inactive	inactive	–	inactive	–	–	10.6% [at 17.1 µM, percent relative to cAMP agonist control]	0.28% [at 30.8 µM]	-0.77% [at 30.8 µM]
O=C(NS(=O)(=O)c1ccc2ccc(S(=O)(=O)NCCSc3ccccc3)cc2c1)c1cccc2ccccc12	42.6 µM (active)	inactive	inactive	67.5 µM (active)	inactive	inactive	–	–	–
CC1(C(=O)O)CCC2(C)CCC3(C)C(=CC(=O)C4C5(C)CCC(=O)C(C)(C)C5CCC43C)C2C1 (stereo not given)	inactive	inactive	inactive	inactive	inactive	inactive	–	–	–
CCCCN1C(=O)C(C(=O)OCc2ccccc2)CC2=C1CCCC2=O (stereo not given)	inactive	inactive	inactive	inactive	inactive	inactive	–	–	–
Cc1noc(NS(=O)(=O)c2ccc(NC(=O)CSc3nnc4c(n3)[nH]c3ccccc34)cc2)c1C	23.9 µM (active)	inactive	inactive	inactive	inactive	inactive	–	–	–
CCC(C)Sc1c(C(C)C)cnc2c1c(=O)n(C)c(=O)n2C (stereo not given)	inactive	inactive	inactive	inactive	inactive	inactive	–	–	–
O=C(Nc1sc(-c2ccccc2)cc1C(=O)O)c1ccccc1	75.7 µM (active)	inactive	inactive	inactive	inactive	inactive	–	–	–
Cc1ccc(S(=O)(=O)/N=C2/NC(=O)/C(=C\c3cc(Br)cc(Br)c3O)S2)cc1	16.9 µM (active)	inactive	inactive	inactive	inactive	inactive	–	–	–
CC(C)OC(=O)c1c(-c2ccccc2)c(-c2ccccc2)nn(C)c1=O	inactive	inactive	inactive	inactive	inactive	inactive	–	–	–
NS(=O)(=O)c1ccc(CCNC(=O)c2ccc3nccnc3c2)cc1	47.8 µM (active)	inactive	inactive	inactive	inactive	inactive	–	–	–
C=CCOC(=O)C1=C(C)Nc2nnnn2C1c1cccs1 (stereo not given)	inactive	inactive	inactive	inactive	inactive	inactive	–	–	–
CCOC(=O)c1ccc(-c2ccc(/C=C(\C#N)C(=O)Nc3c(C)cccc3Cl)o2)cc1	75.7 µM (active)	inactive	inactive	inactive	inactive	inactive	–	–	–
